# According to PubChem BioAssay (EPA / NIEHS):
# Where “and” joins values, the source holds several entries; their conditions need not be identical. Equal entries are not always repeated. Results filed as inconclusive are left out. Some structures have more than one record in an assay (separate samples or runs), and their calls can disagree. Calls of active or inactive are those of the source. How the source made its calls, unless noted: active means hit-call score of the fitted dose curve at least 0.9, where 1 is the maximum; inactive means score below 0.9.
# How the values were obtained:
# [1] = BSK_BT_PBMCCytotoxicity: PBMC Cytotoxicity Assessment in the BioMAP Diversity Plus: BT Assay (AID 2284225); settings: primary human B cells with PBMC
# Summary of the method: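 75,000 cells/well; cpd 1 h → SEB + TSST-1 (20 ng/mL final each) → 90 h → Alamar Blue 6 h → fluor. 546/580 nm. DMSO = neg. control/baseline.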
# [2] = read-out: Secreted IgG (sIgG), gene 3500; experiment: BSK_BT_sIgG: BioMAP Diversity Plus: BT Assay for Secreted IgG (sIgG) Biomarker Activity (AID 2284226); settings: primary human B cells with PBMC
# Summary of the method: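 B cells co-cultured with PBMC were dosed with chemical and secreted IgG quantified by ELISA at 24 h. Activity was fitted in the positive direction relative to DMSO as negative control and baseline.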
# [3] = BSK_BT_Bcell_Proliferation: Viability Assessment in the BioMAP Diversity Plus: BT Assay for B cell Proliferation (AID 2284227); settings: primary human B cells with PBMC
# Summary of the method: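 Human B cells co-cultured with PBMC were dosed with test chemicals and relative cell number was quantified by SRB staining at 72 h. Cells were fixed in 10% TCA, stained with 0.1% SRB and read at 560 nm. Activity was fitted in the positive direction against DMSO.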
# [4] = read-out: Interleukin 6 (IL6), IL6 (gene 3569); experiment: BSK_BT_xIL6: BioMAP Diversity Plus: BT Assay for Interleukin 6 (IL6) Biomarker Activity (AID 2284228); settings: primary human B cells with PBMC
# Summary of the method: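 B cells and peripheral blood mononuclear cells (human primary co-culture) were dosed with chemical, and after 24 h IL-6 released into the medium was measured by Luminex xMAP. Responses were analysed as gain of signal over DMSO control.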
# [5] = read-out: Interleukin 17A (IL17A), IL17A (gene 3605); experiment: BSK_BT_xIL17A: BioMAP Diversity Plus: BT Assay for Interleukin 17A (IL17A) Biomarker Activity (AID 2284229); settings: primary human B cells with PBMC
# Summary of the method: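 Secreted IL-17A was the measured endpoint, read by Luminex xMAP multiplex in supernatants of a human B cell/PBMC co-culture harvested 24 h after chemical dosing. Signal increase relative to DMSO defined activity.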
# [6] = read-out: Tumor necrosis factor (Homo sapiens) (UniProt P01375); experiment: BSK_BT_xTNFa: BioMAP Diversity Plus: BT Assay for Tumor necrosis factor alpha (TNF-alpha) Biomarker Activity (AID 2284230); settings: primary human B cells with PBMC
# Summary of the method: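 B cells with PBMC in co-culture, dosed and sampled at 24 h; secreted TNF-alpha measured by Luminex xMAP bead assay. Activity fitted in the gain direction against DMSO as negative control and baseline.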
# [7] = read-out: Vascular cell adhesion molecule 1 (VCAM1), VCAM1 (gene 7412); experiment: BSK_MyoF_VCAM1: BioMAP Diversity Plus: MyoF Assay for Vascular cell adhesion molecule 1 (VCAM1) Biomarker Activity (AID 2284231); settings: primary human lung fibroblasts
# Experimental: BSK_MyoF is a cell-based, multiplexed-readout assay that uses lung fibroblasts, […], with measurements taken at 24 hours after chemical dosing in a microplate: 96-well plate.BSK_MyoF_VCAM1 is an assay component measured in the BSK_MyoF assay. It measures VCAM-1 antibody related to regulation of gene expression using ELISA technology.Data from the assay component BSK_MyoF_VCAM1 was analyzed at the endpoint, BSK_MyoF_VCAM1, in the positive analysis fitting direction relative to DMSO as the negative control and baseline of activity. Using a type of binding reporter, gain or loss-of-signal activity can be used to understand protein changes. To generalize the intended target to other relatable targets, this assay endpoint is annotated to the 'cell adhesion molecules' intended target family, where the subfamily is 'Immunoglobulin CAM'.
# The levels of cell surface (or secreted, indicated by the prefix "s") biomarker endpoints were measured by ELISA. Overt cytotoxicity to cells in confluent adherent cultures (all systems other than the BT system) was assessed by measuring total protein levels using sulforhodamine B (SRB) staining in parallel cultures at the time of biomarker measurements, indicated as SRB endpoints. For proliferation assays for adherent cell types, individual cell types are cultured at sub-confluence and relative cell numbers quantified by SRB staining at time points optimized for each system (48 h: 3C and CASM3C systems; 72 h: BT and HDF3CGF systems; 96 h: SAg system). SRB was performed by staining cells with 0.1% SRB after fixation with 10% TCA and reading wells at 560 nm.Viability and proliferation of PBMC (T cells) was quantified by Alamar Blue reduction for the SAg and BT systems. For PBMC viability (referred to as PBMC Cytotoxicity within the assay endpoint names), cells were plated (75,000/well in a 96-well plate) and then chemical samples added for 1 h before addition of activators, SEB and TSST-1 (20 ng/mL final concentration each). Cells were incubated for 90 h. Then, Alamar Blue (20 uL/well) (Invitrogen, Cat DAL1100) was added for 6 h, and the plates were read with a fluorescence microplate reader at 546/580 nm (excitation/emission). For PBMC proliferation, cells were plated and activated as above but incubated for only 16 h prior to addition of Alamar Blue. Plates were read after 6 h.
# [8] = UKN2_HCS_IMR90_cell_viability: Viability Assessment in the University of Konstanz (UKN) Leist Lab Neural Crest Cell Migration Assay in human induced IMR90 Pluripotent Stem Cells (UKN2) (AID 2284233);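 further: viability of neural crest cells differentiated from IMR90 iPSC measured by calcein-AM fluorescence imaging; cells exposed to compound for 24 h after a 24 h migration phase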
# Summary of the method: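 Human IMR90-derived neural crest cells were allowed to migrate for 24 h into a cell-free zone, then exposed to test chemicals for 24 h. Calcein-AM and Hoechst staining with high-content imaging gave viability, analysed against DMSO baseline.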
# [9] = TAMU_HCS_1.5hr_SingleDonor1434_Cytotoxicity: Cytotoxicity Assessment using High-content Screening (HCS) Fluorescent Imaging for the Texas A&M University (TAMU) 1.5-hr Human Induced Pluripotent Stem Cell (iPSC)-derived Cardiotoxicity Assay (AID 2284234; active means hit-call score of the fitted dose curve at least 0.9, where 1 is the maximum)
# Summary of the method: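 Human iPSC-derived cardiomyocytes dosed at 0.2, 1, 10, 100 uM final (0.5% DMSO) for 90 min at 37 C. Hoechst 33342-stained nuclei counted by 10x high-content imaging; POD is EC10, a 10% drop in total cell count versus DMSO.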
# [10] = TAMU_PeakParms_SingleDonor1434_QT: Texas A&M University (TAMU) 1.5-hr Human Induced Pluripotent Stem Cell (iPSC)-derived Cardiomyocytes Calcium (Ca+2) Flux Assay for Cardiotoxicity: QT (decay-rise ratio) (AID 2284235; active means hit-call score of the fitted dose curve at least 0.9, where 1 is the maximum)
# Summary of the method: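 iPSC-derived cardiomyocytes (single donor 1434) dosed at 0.2, 1, 10, 100 uM final in 0.5% DMSO, 90 min at 37C. Ca2+ flux fluorescence decay/rise ratio; EC05 (5% increase versus DMSO) as POD, excluding beat-arrest and severe-notch data.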
# Chain of Tumor necrosis factor (Homo sapiens) (P01375 whole entry, looked up): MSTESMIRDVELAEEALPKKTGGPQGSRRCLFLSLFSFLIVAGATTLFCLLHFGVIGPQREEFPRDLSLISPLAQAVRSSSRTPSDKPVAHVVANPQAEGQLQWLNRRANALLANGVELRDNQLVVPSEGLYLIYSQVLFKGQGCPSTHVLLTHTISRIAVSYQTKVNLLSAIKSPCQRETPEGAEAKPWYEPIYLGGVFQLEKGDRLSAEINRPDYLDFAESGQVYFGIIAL
compound,measurement,setting,value
Sc1ccccc1,outcome,[1],inactive
same,outcome,[2],inactive
same,outcome,[3],inactive
same,outcome,[4],inactive
same,outcome,[5],inactive
same,outcome,[6],inactive
same,outcome,[7],inactive
CO/C=C(/C(=O)OC)c1ccccc1COc1cccc(C(F)(F)F)n1,AC50,[8],50 µM (active)
ClC1=C(Cl)[C@]2(Cl)[C@@H]3[C@@H]4C[C@@H]([C@H]5O[C@@H]45)[C@@H]3[C@@]1(Cl)C2(Cl)Cl,outcome,[9],inactive
same,outcome,[10],inactive
O=C(O)C(F)(F)C(F)(F)C(F)(F)C(F)(F)C(F)(F)F,outcome,[1],inactive
same,outcome,[2],inactive
same,outcome,[3],inactive
same,outcome,[4],inactive
same,outcome,[5],inactive
same,outcome,[6],inactive
same,outcome,[7],inactive
O=C(O)C(F)(F)C(F)(F)C(F)(F)C(F)(F)C(F)(F)C(F)(F)C(F)(F)C(F)(F)F,outcome,[1],inactive
same,outcome,[2],inactive
same,AC50,[3],30 µM (active)
same,outcome,[3],inactive
same,outcome,[4],inactive
same,outcome,[5],inactive
same,AC50,[6],49.8 µM (active)
same,outcome,[6],inactive
same,AC50,[7],30 µM (active) and 42.6 µM (active)
O=C(O)C(F)(F)C(F)(F)C(F)(F)C(F)(F)C(F)(F)C(F)(F)C(F)(F)C(F)(F)C(F)(F)F,AC50,[1],5.95 µM (active)
same,outcome,[1],inactive
same,outcome,[2],inactive
same,AC50,[3],20.4 µM (active)
same,outcome,[3],inactive
same,outcome,[4],inactive
same,AC50,[5],37.8 µM (active)
same,outcome,[5],inactive
same,outcome,[6],inactive
same,AC50,[7],48.6 µM (active) and 44.7 µM (active)
NS(=O)(=O)C(F)(F)C(F)(F)C(F)(F)C(F)(F)C(F)(F)C(F)(F)C(F)(F)C(F)(F)F,outcome,[1],inactive
same,AC50,[2],23.8 µM (active) and 45.3 µM (active)
same,outcome,[3],inactive
same,AC50,[4],44.5 µM (active) and 43.1 µM (active)
same,AC50,[5],46.5 µM (active)
same,outcome,[5],inactive
same,AC50,[6],46.3 µM (active) and 25 µM (active)
same,AC50,[7],20.2 µM (active) and 26.5 µM (active)
Oc1c(Cl)c(Cl)c(Cl)c(Cl)c1Cl,outcome,[1],inactive
same,AC50,[2],27 µM (active)
same,outcome,[3],inactive
same,outcome,[4],inactive
same,outcome,[5],inactive
same,outcome,[6],inactive
same,AC50,[7],2.41 µM (active)
CCOP(=S)(OCC)SCSC(C)(C)C,outcome,[8],inactive
O=S(=O)(O)C(F)(F)C(F)(F)C(F)(F)C(F)(F)F,outcome,[1],inactive
same,outcome,[2],inactive
same,outcome,[3],inactive
same,outcome,[4],inactive
same,outcome,[5],inactive
same,outcome,[6],inactive
same,outcome,[7],inactive
same,outcome,[8],inactive
C=CC(N)=O,outcome,[10],inactive
O=S(=O)(O)C(F)(F)C(F)(F)C(F)(F)C(F)(F)C(F)(F)C(F)(F)F,outcome,[1],inactive
same,outcome,[2],inactive
same,outcome,[3],inactive
same,outcome,[4],inactive
same,outcome,[5],inactive
same,outcome,[6],inactive
same,outcome,[7],inactive
same,outcome,[8],inactive
